Compound activity as filed in PubChem BioAssay.
Sampled rows, rich in hits. Any-hit rate of the full collection: about 10%.
ALDH1A1 inh: qHTS Assay for Inhibitors of Aldehyde Dehydrogenase 1 (ALDH1A1) | AID 1030, 2008 | actives 7.3% (n = 220,000) | Potency, µM (doses to about 75.3 µM), hits mostly inhibitors | Purified ALDH1A1, NADH fluorescence, propionaldehyde substrate
HPGD block: qHTS Assay for Inhibitors of HPGD (15-Hydroxyprostaglandin Dehydrogenase) | 15-hydroxyprostaglandin dehydrogenase [NAD(+)] (Homo sapiens), P15428 | purified HPGD, NADH fluorescence kinetic, PGE2 substrate | Potency, µM, actives largely listed as inhibitors | actives 4.3% (n = 150,000)
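20 nM HPGD preincubated 15 min at room temperature with compound in 50 mM Tris-HCl pH 8, 0.01% Tween 20. Started with 1 mM NAD+ and 30 uM prostaglandin E2; NADH fluorescence (360/450 nm) read 5 times over 30-s intervals, last minus first.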
PNC inhibitor: High Content Assay for Compounds that inhibit the Assembly of the Perinucleolar Compartment | PC3M PTB-GFP, PNC prevalence imaging, 16 h; hits give low values | actives 3.1% (n = 140,000) | activity change (PNC), negative = inhibition, % at 10 µM | AID 2417, 2010;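 active = readout at or below -70, meaning at least 70% loss of cells showing the perinucleolar compartment, a nuclear body marking cancer cells; inconclusive = readout between -30 and a set limit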
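Read-out is percentage of cells bearing a perinucleolar compartment, from automated 20x imaging of fixed, Hoechst-stained PC3M PTB-GFP cells. Cells were seeded 4 h, then exposed 16 h to compound (23 nl of library stock) in duplicate plates.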
ALOX12 inhib: qHTS Assay for Inhibitors of 12-hLO (12-human lipoxygenase); AID 1452, 2008; purified 12-hLO, xylenol orange hydroperoxide absorbance; Potency, µM (series often up to 57.1 µM), usual class: inhibitors; Polyunsaturated fatty acid lipoxygenase ALOX12 (Homo sapiens), P18054; actives 0.12% (n = 150,000); active = well fitted inhibition curve with a large enough effect; inconclusive = small, poorly fitted or top-dose-only effect; note: nearly all actives have a fitted effect of over 55% in size
Target sequence (P18054 whole entry, looked up): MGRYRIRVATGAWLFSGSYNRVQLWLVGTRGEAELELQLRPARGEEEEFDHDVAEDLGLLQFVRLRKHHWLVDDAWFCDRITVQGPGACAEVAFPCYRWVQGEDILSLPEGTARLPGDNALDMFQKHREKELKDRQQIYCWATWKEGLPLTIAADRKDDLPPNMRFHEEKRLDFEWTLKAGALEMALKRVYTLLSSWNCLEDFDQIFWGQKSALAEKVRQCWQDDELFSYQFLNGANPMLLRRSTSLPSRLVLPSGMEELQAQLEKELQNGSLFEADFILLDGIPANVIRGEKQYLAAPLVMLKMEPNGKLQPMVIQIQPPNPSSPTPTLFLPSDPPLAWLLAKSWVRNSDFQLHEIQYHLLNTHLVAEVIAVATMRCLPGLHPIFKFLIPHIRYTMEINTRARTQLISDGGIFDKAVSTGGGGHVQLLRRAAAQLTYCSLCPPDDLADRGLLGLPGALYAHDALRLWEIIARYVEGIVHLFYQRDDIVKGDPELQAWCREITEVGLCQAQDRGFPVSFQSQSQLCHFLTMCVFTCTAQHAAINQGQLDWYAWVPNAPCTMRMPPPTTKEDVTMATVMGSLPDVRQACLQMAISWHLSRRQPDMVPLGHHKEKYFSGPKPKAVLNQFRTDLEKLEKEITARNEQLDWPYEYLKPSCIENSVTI
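Purified human 12hLO (150 nM final) was preincubated with compounds for 15 min at room temperature in 25 mM Hepes pH 7.0, 0.01% Triton X-100, then reacted with 40 uM arachidonic acid for 30 min. Hydroperoxide was detected with ferrous iron/xylenol orange.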
LMNA splice mod: qHTS Assay for Modulators of Lamin A Splicing. actives 0.01% (n = 200,000). HeLa LMNA splicing GFP/RFP minigene ratio, 48 h. Potency, µM (titrated, usually from 46.1 µM), usual class: inhibitors. AID 1487, 2009; active = well fitted inhibition curve with a large enough effect in the signal ratio, with a control signal flat, not every such curve was filed as active; inconclusive = small, poorly fitted or top-dose-only effect, or effect the other way, or a change in a side signal; the % refers to the signal ratio
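S3 HeLa stable clones carrying a lamin A-EGFP splicing minigene plus DsRed2 were seeded at 600 cells/well in Opti-MEM with 2% FBS, pin-dosed and incubated 48 h at 37°C. Acumen cytometry (488 nm) gave the GFP/RFP total-intensity ratio.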
A number is an active result; – = inactive; ? = inconclusive; · = not tested or not shown; [ ] = dose if it differs, or a comment. Unless noted, calls come from the whole dose curve; as a rule, active = well fitted inhibition curve with a large enough effect (not every such curve was filed as active); inconclusive = small, poorly fitted or top-dose-only effect, or another doubt; inactive = no such curve, though single readings can be large or run the other way.

SMILES	ALDH1A1 inh	HPGD block	PNC inhibitor	ALOX12 inhib	LMNA splice mod
CCN1C(=O)C(Cc2nc3ccccc3c(=O)n2C)c2cc(C)ccc21 (stereo unspecified)	·	·	·	·	–
Cc1ccccc1OCc1n[nH]c(=S)n1Cc1ccccc1	–	14µM	–	–	?
C=C(C(C)=O)C(O)c1ccccc1 (stereo unspecified)	–	?	·	·	·
CC1(C)CNC(=O)c2sc(NC(=O)c3ccccc3Cl)nc2C1	13µM	·	·	·	·
COC(=O)c1ccc(N2C(=O)CC(N(C)CCc3ccc(OC)c(OC)c3)C2=O)cc1 (stereo unspecified)	3.5µM	–	-119	–	–
Cc1ccc(N2C(=O)CSC23C(=O)N(CC(=O)NCc2ccccc2)c2ccccc23)cc1C (stereo unspecified)	·	·	·	·	–
CCN(CC)S(=O)(=O)c1cccc(C(=O)NC(C(=O)NC2=NCCS2)C(C)C)c1 (stereo unspecified)	–	–	-116	–	?
c1ccc(-c2nc(NCc3cccnc3)c3ccccc3n2)cc1	?	–	–	–	–
O=C(/C=C/c1ccco1)Nc1cccnc1	28µM	·	·	·	·
N#Cc1nc(-c2ccco2)oc1N1CCN(c2cccc(Cl)c2)CC1	?	?	-82	–	?
CCc1ccc(NC(=O)C(=O)NCCN2CCN(C(=O)c3ccco3)CC2)cc1	22µM	–	–	–	–
COc1ccc(Cl)cc1NC(=O)C1CCCO1 (stereo unspecified)	?	·	–	–	–
COc1ccc2c(c1)CC(C(=O)Nc1cc(Cl)ccc1C)CO2 (stereo unspecified)	·	·	·	·	–
CN(C)/C=C/c1onc(-c2ccccc2Cl)c1C#N	6.3µM	·	·	·	?
O=C1c2ccccc2C(Nc2ccc(S(=O)(=O)N3CCOCC3)cc2)N1Cc1ccco1 (stereo unspecified)	–	–	?	–	–
CCCc1cc(=O)[nH]c(SCC(=O)CSc2nc(CCC)cc(=O)[nH]2)n1	14µM	–	–	–	–
O=C(C1=C(O)C(=O)N(CC2CCCO2)C1c1cccnc1)c1ccco1 (stereo unspecified)	–	–	–	–	–
Cc1cc(C(=O)CSc2nnnn2C)c(C)n1CCc1ccc(F)cc1	–	–	–	–	–
CCn1nc(C)c(NS(=O)(=O)c2ccccc2)c1C	–	–	-105	–	–
O=C(c1ccco1)N1CCN(C(c2ccccn2)c2nnnn2C2CCCC2)CC1 (stereo unspecified)	13µM	–	–	–	–
CCOc1ccccc1Nc1nnc(-c2cc3cc(Cl)ccc3oc2=O)s1	·	·	·	·	–
Cc1occc1-c1nnc(SCC(=O)NCc2ccco2)n1CC(C)C	?	–	–	–	–
Cc1cc(C)cc(-n2c(C)cc(C(=S)N3CCOCC3)c2C)c1	–	4µM	–	–	–
O=[N+]([O-])c1cc(/C=N/n2c(-c3cccnc3)n[nH]c2=S)ccc1Cl	2µM	4µM	–	–	–
O=C(Nc1nc2ccccc2s1)c1ccc(N2CCCCC2)c([N+](=O)[O-])c1	11µM	–	–	–	?
SMILES	ALDH1A1 inh	HPGD block	PNC inhibitor	ALOX12 inhib	LMNA splice mod
COc1ccc(CNc2cc(-c3cccc(NS(C)(=O)=O)c3)ncn2)c(OC)c1	–	·	·	·	–
CCOc1cc(/C=C(\C#N)C(N)=O)ccc1OS(=O)(=O)c1ccccc1	13µM	–	–	–	–
COc1ccc(-n2c(C)nc3cc(C(=O)NCc4ccco4)ccc32)cc1	?	8.9µM	–	–	–
COc1cc(C)c(CNc2cc(C)cc(C)c2)cc1C	–	–	–	–	–
Cc1cc(C)cc(NC(=O)C(=O)NCC(c2cccnc2)N2CCc3ccccc3C2)c1 (stereo unspecified)	·	·	·	·	–
CCOC(=O)/C(C)=N/NC(C)=O	–	–	·	·	·
O=c1c(Cc2c(F)cccc2Cl)c(O)ccn1Cc1ccc2c(c1)OCO2	7.9µM	·	·	·	–
CSc1nc(-c2ccc(Cl)cc2Cl)[nH]c(=O)c1C#N	–	2.5µM	?	–	?
O=C(CCc1nc2ccccc2[nH]1)Nc1ccc2c(c1)OCO2	10µM	–	–	–	–
CCCOc1ccc(OC(=O)c2cn(-c3ccc(OC)cc3)c(=O)c3ccccc23)cc1	·	·	·	·	–
CCOc1ccc(NC(=O)C(C)Sc2nnc3cc(C)c4ccccc4n23)cc1 (stereo unspecified)	·	·	·	·	–
Cc1cc(NC(=O)CSc2nc(-c3cccc(F)c3)nc3c2c(=O)n(C)c(=O)n3C)no1	·	·	·	·	–
COc1cccc(NC(=O)CSc2ccccn2)c1	20µM	28µM	–	–	–
O=C(c1ccco1)N1CCN(C(=O)c2cc(-c3ccccn3)nc3ccccc23)CC1	3.5µM	–	–	–	–
COC(=O)c1ccc(NC(=O)c2ccccc2NS(C)(=O)=O)cc1	–	–	-104	–	–
Cc1cc(C(F)F)n2nc(C(=O)Nc3sc4c(c3C(N)=O)CCC4)nc2n1	16µM	–	–	–	?
COc1cccc(C(=O)NCCOc2cc(C)cc(C)c2)c1	16µM	–	–	–	–
CCCCCS(=O)(=O)CCCCCCCCCCn1c(-c2ccc(O)cc2)c(C)c2cc(O)ccc21	?	?	·	–	·
Cc1ccc(N(C)C(=O)Cn2cnc3onc(-c4ccc(F)cc4)c3c2=O)cc1C	·	·	·	·	–
Cc1cc(C(F)F)n2nc(C(=O)Nc3sc4c(c3C#N)CCC(C)C4)nc2n1 (stereo unspecified)	?	–	–	–	–
CN(C)S(=O)(=O)c1ccc(C(=O)Nc2nnc(SCc3cccc4ccccc34)s2)cc1	?	?	-134.0	–	–
CC(C)(C)OC(=O)[C@H](C1N[C@@H](C(=O)O)C(C)(C)S1)N1C(=O)c2ccccc2C1=O (stereo partly specified)	–[13.5 µM]	–	·	·	·
CCC(C(=O)Nc1ccc(OC)c(Cl)c1)c1ccccc1 (stereo unspecified)	–	–	–	–	?
Cc1nc2cnc(N(C)C)nc2n(C)c1=O	?	?	·	–	·
COc1cccc(C2CC(c3ccccc3)Nc3ncnn32)c1 (stereo unspecified)	7.1µM	–	?	–	–
CC(C)CC(c1nnnn1C1CCCC1)N1CCN(C(=O)c2ccco2)CC1 (stereo unspecified)	8.9µM	–	–	–	–
O=C(CSc1ccc(Cl)cc1)N1CCN(c2ccc([N+](=O)[O-])cc2Cl)CC1	20µM	–	–	–	?
O=C(NCc1ccccc1F)C1CCN(c2nnc(-n3cccc3)s2)CC1	·	·	·	·	–
COc1ccc(N2CCC(CNC(=S)Nc3cccc(C)c3)C2)cc1 (stereo unspecified)	25µM	–	–	–	–
Cc1ccnc(SCC(=O)c2ccc(Br)cc2)c1C#N	?	28µM	–	–	?
